Reference: the supplement of paper PMC11732987, “Enantioselective OTUD7B fragment discovery through chemoproteomics screening and high-throughput optimisation” (Communications Chemistry, 2025)
Values without a mark were called inactive.

Each target was assayed with ClCC(=O)NC(C1CC1)C1CC1 (assay: log2 ratio of Biotin-Ahx-Ub-VS probe labelling (fragment/DMSO); higher = less target engagement (more negative = stronger competition), active = hit call of the paper (q ≤ 0.05, log2 ratio ≤ -1)). Details: compound concentration: 200 uM; treatment time: 3 h.
Method: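 Competitive ABPP in HEK293T cell lysate. Lysates were treated with each chloroacetamide fragment at 200 µM for 3 h, then with Biotin-Ahx-Ub-VS (0.5 µM, 1 h), NeutrAvidin-enriched and analysed by diaPASEF LC-MS/MS. Protein LFQ was median-normalised; average log2 ratio is fragment/DMSO from an unpaired t-test (n=3 treated, n=44 DMSO). Hits: q ≤ 0.05, log2 ratio ≤ -1, unique peptides ≥ 2.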

Sequence of UniProt Q92560 (Q92560 whole entry): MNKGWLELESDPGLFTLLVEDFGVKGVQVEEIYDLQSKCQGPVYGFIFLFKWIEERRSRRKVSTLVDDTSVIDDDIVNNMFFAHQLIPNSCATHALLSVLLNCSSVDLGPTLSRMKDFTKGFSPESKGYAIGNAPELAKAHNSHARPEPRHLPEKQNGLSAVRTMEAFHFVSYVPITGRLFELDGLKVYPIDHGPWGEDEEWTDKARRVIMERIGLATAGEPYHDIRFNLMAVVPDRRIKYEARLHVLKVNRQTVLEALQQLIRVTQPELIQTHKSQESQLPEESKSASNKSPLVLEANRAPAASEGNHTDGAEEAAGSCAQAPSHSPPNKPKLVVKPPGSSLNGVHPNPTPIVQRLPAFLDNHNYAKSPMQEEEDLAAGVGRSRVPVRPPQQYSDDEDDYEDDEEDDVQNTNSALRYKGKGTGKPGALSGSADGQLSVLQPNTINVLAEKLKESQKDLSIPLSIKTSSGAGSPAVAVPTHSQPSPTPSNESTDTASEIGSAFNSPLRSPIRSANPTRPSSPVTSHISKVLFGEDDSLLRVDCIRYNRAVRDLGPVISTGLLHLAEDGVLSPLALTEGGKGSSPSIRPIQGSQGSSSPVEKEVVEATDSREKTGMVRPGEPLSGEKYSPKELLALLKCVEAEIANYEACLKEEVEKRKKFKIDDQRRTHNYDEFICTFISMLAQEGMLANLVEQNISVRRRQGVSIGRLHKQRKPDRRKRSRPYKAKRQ
Sequence of UniProt Q92905 (Q92905 whole entry, looked up): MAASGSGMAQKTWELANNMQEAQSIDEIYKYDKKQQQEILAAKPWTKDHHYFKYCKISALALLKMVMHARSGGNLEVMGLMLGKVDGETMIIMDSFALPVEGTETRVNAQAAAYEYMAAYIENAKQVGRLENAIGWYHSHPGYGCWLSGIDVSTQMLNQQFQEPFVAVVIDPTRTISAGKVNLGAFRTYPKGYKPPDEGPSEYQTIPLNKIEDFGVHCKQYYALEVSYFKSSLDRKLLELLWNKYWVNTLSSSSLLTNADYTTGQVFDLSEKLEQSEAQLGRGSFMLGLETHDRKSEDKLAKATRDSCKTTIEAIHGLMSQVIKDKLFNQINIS
Sequence of UniProt Q9Y4E8 (Q9Y4E8 whole entry): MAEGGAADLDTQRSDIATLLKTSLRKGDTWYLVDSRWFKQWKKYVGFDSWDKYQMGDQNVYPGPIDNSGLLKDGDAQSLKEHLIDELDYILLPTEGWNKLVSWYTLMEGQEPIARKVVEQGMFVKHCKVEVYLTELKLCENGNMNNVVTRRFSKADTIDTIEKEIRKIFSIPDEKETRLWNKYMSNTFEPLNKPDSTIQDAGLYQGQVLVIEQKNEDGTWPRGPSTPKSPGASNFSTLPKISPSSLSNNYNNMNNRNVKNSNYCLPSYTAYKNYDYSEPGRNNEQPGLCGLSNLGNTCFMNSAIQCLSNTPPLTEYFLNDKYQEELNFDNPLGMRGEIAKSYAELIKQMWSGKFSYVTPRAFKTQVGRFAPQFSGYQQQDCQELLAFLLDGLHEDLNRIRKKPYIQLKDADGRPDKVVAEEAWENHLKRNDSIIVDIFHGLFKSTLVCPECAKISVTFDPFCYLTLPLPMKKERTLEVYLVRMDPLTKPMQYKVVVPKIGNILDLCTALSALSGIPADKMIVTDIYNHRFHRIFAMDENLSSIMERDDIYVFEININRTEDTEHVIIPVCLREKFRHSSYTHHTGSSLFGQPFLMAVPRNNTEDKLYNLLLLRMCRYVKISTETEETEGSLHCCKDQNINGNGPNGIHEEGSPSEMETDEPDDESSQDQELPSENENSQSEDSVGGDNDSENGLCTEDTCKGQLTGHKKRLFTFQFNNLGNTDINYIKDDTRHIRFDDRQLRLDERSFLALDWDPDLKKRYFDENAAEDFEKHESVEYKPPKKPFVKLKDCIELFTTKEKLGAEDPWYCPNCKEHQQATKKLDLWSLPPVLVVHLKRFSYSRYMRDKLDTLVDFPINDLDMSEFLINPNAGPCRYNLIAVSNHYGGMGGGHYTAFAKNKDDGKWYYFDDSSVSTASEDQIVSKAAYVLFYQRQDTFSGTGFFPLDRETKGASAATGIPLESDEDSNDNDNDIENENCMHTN
Sequence of UniProt Q96K76 (Q96K76 whole entry): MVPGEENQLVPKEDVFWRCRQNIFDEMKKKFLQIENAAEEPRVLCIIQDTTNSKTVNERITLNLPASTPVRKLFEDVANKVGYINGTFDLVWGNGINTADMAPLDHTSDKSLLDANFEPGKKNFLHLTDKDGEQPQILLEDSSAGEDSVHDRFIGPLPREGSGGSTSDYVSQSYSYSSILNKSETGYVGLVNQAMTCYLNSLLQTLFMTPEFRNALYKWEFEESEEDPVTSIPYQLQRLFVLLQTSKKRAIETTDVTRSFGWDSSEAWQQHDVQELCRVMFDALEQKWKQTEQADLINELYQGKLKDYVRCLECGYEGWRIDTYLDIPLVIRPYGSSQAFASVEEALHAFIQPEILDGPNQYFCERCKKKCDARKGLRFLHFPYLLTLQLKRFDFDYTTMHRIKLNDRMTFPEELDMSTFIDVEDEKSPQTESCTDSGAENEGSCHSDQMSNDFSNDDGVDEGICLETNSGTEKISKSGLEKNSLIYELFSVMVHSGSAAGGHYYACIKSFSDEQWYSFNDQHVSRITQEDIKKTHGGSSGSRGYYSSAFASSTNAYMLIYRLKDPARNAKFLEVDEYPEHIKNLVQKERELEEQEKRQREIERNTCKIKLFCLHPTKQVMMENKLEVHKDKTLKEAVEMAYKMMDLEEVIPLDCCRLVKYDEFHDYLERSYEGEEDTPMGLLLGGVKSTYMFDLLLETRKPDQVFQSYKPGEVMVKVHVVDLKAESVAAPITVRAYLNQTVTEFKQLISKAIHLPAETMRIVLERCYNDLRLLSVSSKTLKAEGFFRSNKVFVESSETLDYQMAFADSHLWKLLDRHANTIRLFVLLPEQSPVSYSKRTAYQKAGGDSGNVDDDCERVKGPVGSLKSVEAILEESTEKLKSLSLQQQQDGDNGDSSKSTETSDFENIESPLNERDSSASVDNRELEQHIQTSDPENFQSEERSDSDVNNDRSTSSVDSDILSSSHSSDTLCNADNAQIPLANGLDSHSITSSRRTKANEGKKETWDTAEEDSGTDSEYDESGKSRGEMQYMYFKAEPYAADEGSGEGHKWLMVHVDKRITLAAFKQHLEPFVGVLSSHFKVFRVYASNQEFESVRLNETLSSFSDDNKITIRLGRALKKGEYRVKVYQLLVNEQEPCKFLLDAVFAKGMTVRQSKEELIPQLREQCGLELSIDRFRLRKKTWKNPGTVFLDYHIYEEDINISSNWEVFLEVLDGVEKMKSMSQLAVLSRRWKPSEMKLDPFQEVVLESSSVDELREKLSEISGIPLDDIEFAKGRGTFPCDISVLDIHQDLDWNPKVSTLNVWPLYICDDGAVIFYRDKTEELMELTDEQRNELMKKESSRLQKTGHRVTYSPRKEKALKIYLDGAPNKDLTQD
Sequence of UniProt P54252 (P54252 whole entry): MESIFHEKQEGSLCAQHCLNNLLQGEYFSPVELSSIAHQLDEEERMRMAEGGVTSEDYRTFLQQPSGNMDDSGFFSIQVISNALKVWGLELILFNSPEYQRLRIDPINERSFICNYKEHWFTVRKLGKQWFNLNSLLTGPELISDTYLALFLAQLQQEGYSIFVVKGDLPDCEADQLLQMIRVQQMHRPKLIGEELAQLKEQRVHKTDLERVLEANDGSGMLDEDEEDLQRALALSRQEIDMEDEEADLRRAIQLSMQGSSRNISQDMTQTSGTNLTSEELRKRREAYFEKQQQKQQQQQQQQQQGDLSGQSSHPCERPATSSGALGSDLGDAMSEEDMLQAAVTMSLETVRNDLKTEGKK
Sequence of UniProt Q9Y5T5 (Q9Y5T5 whole entry, looked up): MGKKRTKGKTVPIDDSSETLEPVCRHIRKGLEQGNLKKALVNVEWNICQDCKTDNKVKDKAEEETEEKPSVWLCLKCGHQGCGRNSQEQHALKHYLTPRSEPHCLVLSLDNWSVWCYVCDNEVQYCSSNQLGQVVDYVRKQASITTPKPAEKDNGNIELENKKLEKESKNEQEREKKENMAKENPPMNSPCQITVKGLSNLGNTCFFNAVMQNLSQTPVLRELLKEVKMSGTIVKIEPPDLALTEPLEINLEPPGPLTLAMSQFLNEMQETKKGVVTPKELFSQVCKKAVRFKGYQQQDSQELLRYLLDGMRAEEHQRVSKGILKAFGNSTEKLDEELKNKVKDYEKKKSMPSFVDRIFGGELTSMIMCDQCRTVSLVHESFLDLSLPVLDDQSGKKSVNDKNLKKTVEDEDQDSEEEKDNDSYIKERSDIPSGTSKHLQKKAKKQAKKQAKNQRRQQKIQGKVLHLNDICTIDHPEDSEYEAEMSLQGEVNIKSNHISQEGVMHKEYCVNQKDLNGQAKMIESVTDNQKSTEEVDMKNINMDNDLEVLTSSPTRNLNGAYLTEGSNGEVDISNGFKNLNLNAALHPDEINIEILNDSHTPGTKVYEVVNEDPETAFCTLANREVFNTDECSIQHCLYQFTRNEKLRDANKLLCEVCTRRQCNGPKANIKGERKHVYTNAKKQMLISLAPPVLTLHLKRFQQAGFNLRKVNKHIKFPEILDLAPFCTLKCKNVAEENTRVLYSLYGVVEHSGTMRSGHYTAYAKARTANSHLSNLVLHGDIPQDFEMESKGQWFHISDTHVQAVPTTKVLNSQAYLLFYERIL
Sequence of UniProt Q9NUU6 (Q9NUU6 whole entry): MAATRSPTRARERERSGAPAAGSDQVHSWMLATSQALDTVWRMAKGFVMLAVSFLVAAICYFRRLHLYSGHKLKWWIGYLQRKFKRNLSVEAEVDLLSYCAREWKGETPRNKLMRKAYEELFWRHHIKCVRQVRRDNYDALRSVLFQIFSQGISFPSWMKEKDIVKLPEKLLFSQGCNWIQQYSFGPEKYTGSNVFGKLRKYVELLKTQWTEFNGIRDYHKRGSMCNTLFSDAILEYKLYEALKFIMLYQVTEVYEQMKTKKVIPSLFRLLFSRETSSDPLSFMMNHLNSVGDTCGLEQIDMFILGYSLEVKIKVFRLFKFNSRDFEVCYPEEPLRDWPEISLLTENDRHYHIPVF

| Target | log2 ratio of Biotin-Ahx-Ub-VS probe labelling |
| --- | --- |
| USP39 (UniProt Q53GS9) | -0.194 |
| USP54 (UniProt Q70EL1) | -0.749 |
| USP15 (UniProt Q9Y4E8) | -0.268 |
| USP4 (UniProt Q13107) | -0.162 |
| UCHL5 (UniProt Q9Y5K5) | -0.00772 |
| ATXN3 (UniProt P54252) | 0.0786 |
| FAM105A (UniProt Q9NUU6) | -0.0106 |
| USP48 (UniProt Q86UV5) | 0.01 |
| BAP1 (UniProt Q92560) | -0.654 |
| USP28 (UniProt Q96RU2) | -0.446 |
| USP7 (UniProt Q93009) | -0.307 |
| OTUD4 (UniProt Q01804) | -0.457 |
| USP47 (UniProt Q96K76) | -0.205 |
| UniProt Q9UGI0 | -0.0131 |
| USP24 (UniProt Q9UPU5) | -0.346 |
| EIF3F (UniProt O00303) | -0.0875 |
| UniProt Q9P2H5 | -0.0753 |
| ALG13 (UniProt Q9NP73) | 0.189 |
| OTUD6B (UniProt Q8N6M0) | -0.29 |
| UniProt O00487 | -0.179 |

| Target | log2 ratio of Biotin-Ahx-Ub-VS probe labelling |
| --- | --- |
| USP42 (UniProt Q9H9J4) | -0.0349 |
| OTUD7B (UniProt Q6GQQ9) | -1.44 (active) |
| USP46 (UniProt P62068) | 0.045 |
| USP19 (UniProt O94966) | -0.198 |
| PSMD7 (UniProt P51665) | -0.0309 |
| UniProt O00507 | -0.0912 |
| UniProt Q8TE49 | -0.531 |
| VCPIP1 (UniProt Q96JH7) | -0.276 |
| USP22 (UniProt Q9UPT9) | -0.16 |
| EIF3H (UniProt O15372) | -0.0951 |
| UniProt Q5T2D3 | -0.0205 |
| PRPF8 (UniProt Q6P2Q9) | 0.0738 |
| USP36 (UniProt Q9P275) | -0.148 |
| USP5 (UniProt P45974) | -0.319 |
| USP25 (UniProt Q9UHP3) | -0.502 |
| USP8 (UniProt P40818) | -0.0528 |
| USP10 (UniProt Q14694) | -0.045 |
| USP9X (UniProt Q93008) | -0.125 |
| USP16 (UniProt Q9Y5T5) | -0.253 |
| COPS5 (UniProt Q92905) | -0.232 |
